Test results taken from PubChem BioAssay (NCI).
Compounds without any hit were thinned out: in the full panel of roughly 79,000, 15% have a hit. A number with no mark means an inactive call. Activity calls are given as the source filed them. Cut-off read from the data, not from the text of the source: active = growth inhibition above about 70%; inactive = the rest.

Assay: NCI Yeast Anticancer Drug Screen. Data for the rad52 strain (AID 147);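 note: 0% = growth of vehicle-treated control cultures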
Conditions: S. cerevisiae rad52 mutant growth inhibition; at 3.7 µM; stronger effect = higher value
Outline: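 Yeast strain carrying a DNA damage repair alteration was exposed to test compounds. Growth inhibition was measured relative to vehicle-treated controls.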
For C[N+](C)([O-])CCCNc1c2ccccc2nc2cccc([N+](=O)[O-])c12, the growth inhibition was 86% (active).
In the case of O=C(c1cc(=O)c2ccc(O)cc2o1)c1ccc(Cl)cc1Cl, the growth inhibition is reported as -32%.
Work on CCCNC(=O)OCc1c(COC(=O)NCCC)c(-c2ccc(Cl)c(Cl)c2)n2c1CCC2 yielded a growth inhibition of -7%.
In the case of O=C(Cc1ccccc1)NN1C(=O)C(Cl)C1c1cc(Br)cc(Br)c1O (centres undefined), the growth inhibition is reported as 33%.
Work on CCOC(=O)C(Cc1c2ccccc2cc2ccccc12)(NC(C)=O)C(=O)OCC yielded a growth inhibition of -2%.
For O=[N+]([O-])/C=C/c1cc2ccc3ccccc3c2[nH]1, the growth inhibition was 66%.
Work on Fc1ccc(Nc2ccc3ccccc3c2)cc1 yielded a growth inhibition of -2%.
With O=S1(=O)CCC2=CC(C(F)(F)F)=CC(C(F)(F)F)=CN21 the growth inhibition was 42%.
For O=C(Cc1ccccc1)NNc1nc(NNC(=O)c2ccncc2)nc(Nc2ccc([N+](=O)[O-])cc2)n1, the growth inhibition was 29%.
With CCCCS/C(=C(/C#N)C(N)=O)c1cc2c([nH]1)CCCC2 the growth inhibition was 26%.
In the case of O=C(O)c1ccccc1C(=O)OC1CCc2ccccc2C1 (centres undefined), the growth inhibition is reported as -2%.
CCOC(=O)/C(=C\c1cccc(C)c1)C(C)=O showed a growth inhibition of 10%.
With NC(=S)N/N=C1\c2ccccc2CCC1CCC1(O)CCc2ccccc2C1=O (centres undefined) the growth inhibition was 47%.
Work on Cc1cccc2c(Cl)c3cccc(C)c3nc12 yielded a growth inhibition of -1%.
With CC(C)OC(=O)NNc1c(Cl)cc(Cl)cc1Cl the growth inhibition was -2%.
Compound Nc1ccc2c(c1)C(=O)c1c(F)cccc1-2 has a growth inhibition of 5%.
In the case of N#CSCC1COc2ccccc2O1 (centres undefined), the growth inhibition is reported as -47%.
Work on Cc1ccc(S(=O)(=O)NC(=O)C2C(=O)CC3(CCCCC3)CC2=O)cc1 yielded a growth inhibition of -37%.
For CC1=NN(C(=O)c2ccccc2O)C(=O)/C1=C/c1ccco1, the growth inhibition was 16%.
